Screening data (PubChem BioAssay)
Compounds with a hit are over-represented: about 0.96% of the library has one in this group of screens.
Texas Red fluor: Texas Red region autofluorescence; actives 0.06% (n = 59,000); Compound fluorescence, Texas Red channel, 547/618 nm; active compounds read high; max dye-equivalent concentration, M; in the data active means max dye-equivalent concentration above about 10 nM; inconclusive means between about 1.1 nM and that limit
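qHTS profiling of intrinsic compound fluorescence; 100 mM Tris pH 8.0; 15 min RT; ex 547 / em 618 nm; response expressed as Texas Red dye-equivalent concentration from six-point plate standard.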
Resorufin fluor: compound fluoresces in the resorufin spectral region. actives 0.04% (n = 59,000). Compound fluorescence, resorufin region 547/598 nm, buffer; active compounds read high. max dye-equivalent concentration, M
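Tris 100 mM pH 8.0; compound added, 15 min RT; CCD imager read, ex 547 nm/em 598 nm; signal normalized to resorufin standard curve (six concentrations per plate) as dye-equivalent concentration.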
Rhodamine fluor: compound fluoresces in the rhodamine spectral region. Rhodamine-region fluorescence, 547/598 nm, Tris buffer; active compounds read high. max dye-equivalent concentration, M. actives 0.05% (n = 59,000); in the data active means max dye-equivalent concentration above about 11 nM; inconclusive means between about 1.1 nM and that limit
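A six-point rhodamine series on each plate calibrates the signal. Compounds sit in 100 mM Tris (pH 8.0) for 15 min at ambient temperature before imaging through 547 nm/598 nm filters.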
A488 autofl: compound autofluorescence in A488 spectral region. max dye equivalency, M. actives 0.1% (n = 59,000). compound autofluorescence, A488 spectral region, dye equivalency; Compound Type: qHTS ECL - MLSMR
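Readout is A488 dye-equivalent concentration, calibrated by a per-plate six-point Alexa 488 series. Compounds in 100 mM Tris buffer pH 8.0 were incubated 15 min at room temperature. Plates were imaged using 480 nm excitation/540 nm emission filters.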
A647 fluor: compound autofluorescence in A647 spectral region | Compound fluorescence, A647 channel (570/671 nm), Tris buffer | max dye-equivalent concentration, M | 59,000 tested, under 10 active | AID 592
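Each compound's intrinsic fluorescence at 570 nm excitation and 671 nm emission is measured across its concentration series in 100 mM Tris, pH 8.0, after 15 min at room temperature, and reported relative to an A647 curve.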
Fluorescein autfl: compound autofluorescence in fluorescein spectral region | actives 0.91% (n = 59,000) | max fluorescein-equivalent concentration, M | AID 593 | Compound autofluorescence, 480/540 nm, fluorescein-equivalent; active compounds read high; in the data active means max fluorescein-equivalent concentration above about 10 nM; inconclusive means between about 1.1 nM and that limit
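Read-out is intrinsic compound fluorescence at 480/540 nm (excitation/emission), expressed as dye-equivalent concentration using a fluorescein standard series run on every plate. Compounds sat 15 min at room temperature in 100 mM Tris, pH 8.0.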
A number is an active result; – = inactive; ? = inconclusive; ! = a repeat was not active. Unless noted, how the calls were made is not given here.

SMILES	Texas Red fluor	Resorufin fluor	Rhodamine fluor	A488 autofl	A647 fluor	Fluorescein autfl
CCOC(=O)Nc1ccc(NCc2ccc(F)cc2)nc1N	–	–	–	–	–	1.6e-08M
O=C(c1ccco1)[C@@H]1[C@@H]2C(=O)N(c3ccccc3)C(=O)[C@@H]2C2c3ccccc3C=CN21 (some centres undefined)	–	–	–	–	–	1.8e-08M
Cc1ccccc1-n1c(=O)/c(=C\c2ccco2)s/c1=C(/C#N)C(=O)Nc1ccccc1	–	–	–	–	–	1.37e-08M
CCc1ccc2[nH]c(=O)c(CN(CCN3CCCC3)C(=O)NC3CCCCC3)cc2c1	–	–	–	–	–	?
CCOc1ccc(C2C=C(c3ccccc3)Nc3ncnn32)cc1 (centres undefined)	–	–	–	–	–	1.3e-08M
Cc1cc2c(c(=O)o1)C(C13C=CC(CC1)C3)C(C#N)=C(N)O2 (centres undefined)	–	–	–	–	–	–
CC(=O)OCC(=O)NCc1ccc2c(c1)OCO2	–	–	–	–	–	?
O=C(NC1=NCCS1)C1Cc2ccccc2CN1C(=O)c1ccccc1 (centres undefined)	?	–	–	–	–	–
C[C@H](Oc1ccccc1)C(=O)N[C@@H]1C(=O)N2[C@@H]1SC(C)(C)[C@@H]2C(=O)O	?	–	–	–	–	–
CCOC(=O)c1ccc(N2C(=O)C(O)=C(C(C)=O)C2c2ccc(O)c(OC)c2)cc1 (centres undefined)	–	–	–	–	–	–
O=c1c(O)c(-c2cccs2)oc2ccccc12	?	–	–	?	–	3.2e-08M
C=CCNC(=O)C(C#N)c1nc2ccccc2nc1N1CCN(Cc2ccccc2)CC1 (centres undefined)	–	–	–	?	–	5.57e-08M
COCCNC(=O)c1cc2c(=O)n3cccc(C)c3nc2n(Cc2ccncc2)c1=N	–	–	–	–	–	–
COCCCn1c(SCC(=O)N(C)C)nnc1-c1ccccc1	–	–	–	–	–	–
O=c1c(-c2ccc(Cl)cc2)[n+]([O-])c2ccccc2n1O	–	–	–	–	–	1.57e-08M
COc1ccc(CNC(=O)c2cc3c(=O)n4ccccc4nc3n(Cc3cccnc3)c2=N)cc1	–	–	–	?	–	1.15e-07M
CCOc1ccc(C2C=C(c3ccc(F)cc3)Nc3ncnn32)cc1 (centres undefined)	?	–	–	–	–	?
COc1ccccc1/C=c1\sc2nc(-c3ccncc3)nn2c1=O	–	–	–	–	–	1.49e-08M
CC(C)Cn1c(SCC(=O)NC2CCCc3ccccc32)nc(O)cc1=O (centres undefined)	–	–	–	–	–	?
COc1ccc(C2C=C(c3ccc(Br)s3)Nc3ncnn32)cc1OC (centres undefined)	–	–	–	7.3e-08M	–	1.3e-06M
C=CCn1c(=O)/c(=C/c2ccc(O)cc2)s/c1=C(/C#N)c1nnc2n1CCCCC2	–	–	–	?	–	9.41e-08M
Cc1ccc(C)n1-c1cc(S(=O)(=O)N2CCOCC2)ccc1N1CCCC1	–	–	–	–	–	–
C=CCOn1c(=O)c(-c2ccc(OC)cc2)[n+]([O-])c2ccccc21	?	–	–	–	–	–
O=[N+]([O-])c1ccc(CSc2ncnc3c2ncn3[C@@H]2O[C@@H](CO)[C@@H](O)[C@H]2O)cc1	–	–	–	–	–	?
CN1CCc2c(sc(/N=C/c3cccs3)c2C(N)=O)C1	?	–	–	–	–	1.1e-08M
SMILES	Texas Red fluor	Resorufin fluor	Rhodamine fluor	A488 autofl	A647 fluor	Fluorescein autfl
CCN(CC)c1ccc2cc(NC(=O)CCC(=O)O)c(=O)oc2c1	–	–	–	1.23e-08M	–	2.23e-07M
O=C1CC(/C=C/c2ccco2)=Nc2ccccc2N1	?	–	–	?	–	3.58e-08M
Cc1ccc(S(=O)(=O)NC(=O)OC23COCN2COC3)cc1	–	–	–	–	–	?
CN(C)c1ccc(/C=C/c2ccncc2)cc1	–	–	–	–	–	1.2e-08M
CCn1c(CSc2nccn2C)nc2cc(C(=O)O)ccc21	2.7e-08M	1.1e-08M	1.7e-08M	–	–	1.1e-08M
CC(=O)NCCSCCNC(C)=O	–	–	–	–	–	–
N=c1oc2c3c4c(cc2cc1C(=O)Nc1ccccc1)CCCN4CCC3	?	–	?	2.52e-08M	–	4.74e-07M
CCN1C(=O)C2(C(C#N)=C(N)Oc3cc(C)oc(=O)c32)c2ccccc21 (centres undefined)	?	–	–	–	–	–
COC(=O)[C@@H]1[C@@H]2C[C@H]3c4[nH]c5ccccc5c4CCN3C[C@@H]2CC[C@@H]1OS(=O)(=O)O	–	–	–	–	–	?
CC1(C)c2ccccc2N2CC(=O)NC21/C=C/c1ccco1 (centres undefined)	–	–	–	–	–	?
CN1/C(=C\P(=O)(N(C)C)N(C)C)C(C)(C)c2ccccc21	4.7e-08M	1e-08M	1.2e-08M	–	–	?
Cc1csc(SC(C)C(=O)Nc2ccc(S(=O)(=O)N3CCCC3)cc2)n1 (centres undefined)	–	–	–	–	–	–
O=S(=O)(Nc1nc2ccccc2nc1N1CCN(c2ccccn2)CC1)c1ccc(Cl)cc1	–	–	–	–	–	1.7e-08M
CC(=Nc1cccc(O)c1)c1sc2ccccc2c1O	–	–	–	–	–	1.91e-08M
CCOc1ncccc1C(=O)OCC(=O)c1ccc[nH]1	–	–	–	–	–	?
O=C1C2CC=C(Cl)CC2C(=O)N1CNc1ccccn1 (centres undefined)	–	–	–	–	–	–
COc1ccc(O)c(C(=O)c2cc(C#N)c(=O)n(CCN3CCOCC3)c2)c1	–	–	–	–	–	–
COc1cccc(C2=CC(c3ccccc3)n3ncnc3N2)c1 (centres undefined)	–	–	–	–	–	?
Cn1cc(C2=C(c3ccc(Cl)cc3Cl)C(=O)NC2=O)c2ccccc21	–	?	?	2.72e-08M	–	4.98e-07M
N=c1c(C(=O)NCc2ccco2)cc2c(=O)n3ccccc3nc2n1Cc1ccc(Cl)cc1	?	–	–	–	–	?
COC(=O)C1=C(C)NC(C)=C(C(=O)OC(C)C)[C@H]1c1cccc2nonc12	–	–	–	–	–	1.16e-08M
O=C(/C=N/O)Nc1ccc(F)cc1	?	–	–	–	–	–
Cc1cc2c(cc1C)NC(c1c(C)n(C)n(-c3ccccc3)c1=O)C1=C(CC(C)(C)CC1=O)N2 (centres undefined)	?	–	–	?	–	4.3e-08M
COc1cccc(CN2CCN(CC(=O)Nc3ccccc3Cl)CC2)c1	–	–	–	–	–	–
O=C1NCCCc2c1no[n+]2[O-]	–	–	–	–	–	–
O=C1OC2(c3ccc(O)cc3Oc3cc(O)ccc32)c2c1c(-c1ccccc1)c(-c1ccccc1)c(-c1ccccc1)c2-c1ccccc1	–	?	?	2.29e-08M	–	4.81e-07M
CCOC(=O)C1(CCSC)NC(c2ccco2)C2C(=O)N(C)C(=O)C21 (centres undefined)	–	–	–	–	–	–
CC(C)N(C(=O)CSc1nnc(CN2CCCCCC2=O)n1-c1ccccn1)C(C)C	–	–	–	–	–	?
